# Data published in PubChem BioAssay (NCATS).
# Records with an inconclusive call do not appear. Activity calls are given as the source filed them. The call rests on the fitted dose curve; in most records, active means well fitted cell-killing curve with a large enough effect; inconclusive means small, poorly fitted or top-dose-only effect; inactive means no such curve, though single readings can be large or run the other way.
# Assay: qHTS of pediatric cancer cell lines to identify multiple opportunities for drug repurposing: Primary screen for Rh30 cells (AID 1347107); further: nearly all actives have a fitted effect of over 75% in size
# Settings: Rh30 rhabdomyosarcoma viability, CellTiter-Glo luminescence, 48 h; series mostly up to 46 µM
# Method in brief: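 Cells (500-1,000/well) rested 5 h, then received compounds for 48 h; metabolically active cells were measured by CellTiter-Glo luminescence. Final concentrations spanned up to 46 µM (MIPE, 11-point) or 0.59 nM-46 µM (NPC, 8-point) in primary screens, 11-point in follow-ups.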
row,Structure (SMILES),outcome
1,O=C1c2cccc(O)c2C(=O)c2c(O)cccc21,inactive
2,CCCCCOC(=O)Nc1nc(=O)n([C@@H]2O[C@H](C)[C@@H](O)[C@H]2O)cc1F,inactive
3,NC(=O)c1ccc([N+](=O)[O-])cc1Cl,inactive
4,CN(C(=O)c1c(O)c2ccccc2n(C)c1=O)c1ccccc1,inactive
5,COc1nccnc1NS(=O)(=O)c1ccc(N)cc1,inactive
6,COc1ccc(C(=O)N2CCN(CC(=O)N3CCOCC3)CC2)cc1,inactive
7,CCc1cccc(CC)c1NC(=O)CN(CC(=O)O)CC(=O)O,inactive
8,CNCc1ccccc1,inactive
9,COc1cc(O)cc(O)c1,inactive
10,O=C(O)Cn1c(C(=O)Nc2nc(-c3ccccc3Cl)cs2)cc2ccccc21,inactive
11,CCCC(O)C(CC)CO (stereo not drawn),inactive
12,Cc1onc(-c2ccccc2)c1-c1ccc(S(N)(=O)=O)cc1,inactive
13,Cc1[nH]c(C)c(Cl)c(=O)c1Cl,inactive
14,O=C(Cn1ccnc1[N+](=O)[O-])NCc1ccccc1,inactive
15,CN(C/C=C/C#CC(C)(C)C)Cc1cccc2ccccc12,inactive
16,CCS(=O)(=O)CCn1c([N+](=O)[O-])cnc1C,inactive
17,Cc1ccc2c(c1)c1c3n2CCNC3CCC1 (stereo not drawn),inactive
18,C=CCOc1ccccc1OCC(O)CNC(C)C (stereo not drawn),inactive
19,O=C(O)c1ccccc1OP(=O)(O)O,inactive
20,CCCOC(=O)c1ccc(N)cc1,inactive
21,C[C@H]1COc2c(C3(N)CC3)c(F)cc3c(=O)c(C(=O)O)cn1c23,inactive
22,CCN[C@H]1CN(CCCOC)S(=O)(=O)c2sc(S(N)(=O)=O)cc21,inactive
23,CC(=O)Nc1ccccc1,inactive
